PubChem BioAssay (EPA / NIEHS)
Several values for one entry are separate records, joined by “and”; a condition that tells them apart may be missing. Equal values may be shown once. Inconclusive results are not listed. The source holds several records for some structures; these can differ, active in one and inactive in another. Activity calls are given as the source filed them. How the source made its calls: active means hit-call score of the fitted dose curve at least 0.9, where 1 is the maximum; inconclusive means response in the unintended direction; inactive means score below 0.9.

Molecular target: Cellular tumor antigen p53 (Homo sapiens) (UniProt P04637)
Assay: TOX21_p53_BLA_p5_ratio: Tox21 HCT-116 p53 Agonism Beta-lactamase Assay, Ratio, Phase 5 (AID 2283599)
Summary of the method: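 HCT-116 cells carrying a p53-inducible beta-lactamase reporter were seeded at 4000 cells/well and dosed after 5 h with compound in DMSO (217-fold dilution). After 16 h at 37C, CCF4-AM substrate was added for 2 h, and the 460/530 nm emission ratio was scored as gain-of-signal versus DMSO.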

Sequence of Cellular tumor antigen p53 (Homo sapiens) (P04637 whole entry, looked up): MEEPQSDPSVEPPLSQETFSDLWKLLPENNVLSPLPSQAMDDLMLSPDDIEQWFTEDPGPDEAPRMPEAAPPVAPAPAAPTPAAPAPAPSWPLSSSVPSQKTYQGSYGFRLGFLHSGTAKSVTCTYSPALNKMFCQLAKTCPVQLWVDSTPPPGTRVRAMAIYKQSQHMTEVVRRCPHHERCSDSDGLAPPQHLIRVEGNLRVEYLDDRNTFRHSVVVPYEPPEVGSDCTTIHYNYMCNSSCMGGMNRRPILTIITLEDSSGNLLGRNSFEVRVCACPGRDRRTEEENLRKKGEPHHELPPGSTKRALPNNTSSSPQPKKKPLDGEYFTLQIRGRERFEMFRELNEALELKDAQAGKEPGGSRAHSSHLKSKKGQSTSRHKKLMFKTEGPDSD

Structure (SMILES) | outcome | AC50
O=C(N[C@@H](Cc1ccccc1)[C@@H](O)C(=O)N1C[C@@H](O)[C@@H](O)C1)c1cc2cc(Cl)ccc2[nH]1 | inactive | 
COc1cc(/C=C/C(=O)CC(=O)/C=C/c2ccc(O)c(OC)c2)ccc1O |  | 14 µM (active) and 39.4 µM (active) and 7.67 µM (active)
O=c1c(O)c(-c2ccc(O)c(O)c2)oc2cc(O)cc(O)c12 |  | 44.4 µM (active) [middle of 4 runs]
CCCCCCCCCCO | inactive | 
Cc1ccc(C)c(C)c1 | inactive | 
CC1=C(/C=C/C(C)=C/C=C/C(C)=C/CO)C(C)(C)CCC1 | inactive | 86.4 µM (active)
CCOC(=O)CCC(=O)OCC | inactive | 
Clc1cc(Cl)c(Cl)cc1Cl | inactive | 
CCCCCCCCCCCC(=O)OC | inactive | 
CNCc1cc(F)ccc1Oc1ccc(Cl)c(Cl)c1 | inactive | 

System: not listed separately
Assay: TOX21_p53_BLA_p5_viability: Viability Assessment in the Tox21 HCT-116 p53 Agonism Beta-lactamase Assay, Phase 5 (AID 2283600)
Summary of the method: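 Decreased CellTiter-Glo luminescence denotes lost viability. Exposure: 16 h at 37C, 5% CO2, with compounds from DMSO stocks diluted 217-fold in wells of 4000 cells.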

Structure (SMILES) | AC50 | outcome
Nc1nc(N)c2nc(CNc3ccc(C(=O)N[C@@H](CCC(=O)O)C(=O)O)cc3)cnc2n1 | 0.0649 µM (active) | 
CC1(C)CC(N=C=O)CC(C)(CN=C=O)C1 (stereo not given) |  | inactive
CC(C)c1ccc(C(=O)N=C(N)N)cc1S(C)(=O)=O |  | inactive
Cc1ccc(C(C)C)c(O)c1 |  | inactive
O=c1[nH]cc(F)c(=O)[nH]1 | 1.68 µM (active) | inactive
Cc1oc(-c2ccccc2)nc1CCOc1cccc2c1ccn2CCC(=O)O |  | inactive
Cc1c(C(=O)O)c(O)cc2c1C(=O)c1c(O)c([C@@H]3O[C@H](CO)[C@@H](O)[C@H](O)[C@H]3O)c(O)c(O)c1C2=O |  | inactive
CCOc1ccc2c(c1)C(C)=CC(C)(C)N2 |  | inactive
COc1cc(C=O)ccc1O |  | inactive
CCCCCCOCCO |  | inactive
COc1ccc2c(c1)c(CC(=O)O)c(C)n2C(=O)c1ccc(Cl)cc1 |  | inactive
COCCOCCOC |  | inactive
CNC(=O)[C@H]1O[C@@H](n2cnc3c(NCc4cc(Cl)ccc4OCc4cc(C)no4)ncnc32)[C@H](O)[C@@H]1N |  | inactive
COC(=O)c1ccc(O)cc1 |  | inactive
CC(=O)OC/C=C(\C)CCC=C(C)C |  | inactive
CN[C@H]1CC[C@@H](c2ccc(Cl)c(Cl)c2)c2ccc(S(N)(=O)=O)cc21 | 85.5 µM (active) | 
Cc1ccc(N(C)C)cc1 |  | inactive
c1cc(-c2ccncc2)ccn1 |  | inactive
O=C(N[C@@H](Cc1ccccc1)[C@@H](O)C(=O)N1C[C@@H](O)[C@@H](O)C1)c1cc2cc(Cl)ccc2[nH]1 |  | inactive
COc1cc(/C=C/C(=O)CC(=O)/C=C/c2ccc(O)c(OC)c2)ccc1O | 80.7 µM (active) and 22.5 µM (active) | 
O=c1c(O)c(-c2ccc(O)c(O)c2)oc2cc(O)cc(O)c12 |  | inactive
CCCCCCCCCCO |  | inactive
Cc1ccc(C)c(C)c1 |  | inactive
CC1=C(/C=C/C(C)=C/C=C/C(C)=C/CO)C(C)(C)CCC1 |  | inactive
CCOC(=O)CCC(=O)OCC |  | inactive
Clc1cc(Cl)c(Cl)cc1Cl |  | inactive
CCCCCCCCCCCC(=O)OC |  | inactive
CNCc1cc(F)ccc1Oc1ccc(Cl)c(Cl)c1 |  | inactive
